Results on 15 molecules are retold here after PubChem BioAssay.

For part of these data: Potency and affinity values are given separately. Activity calls are given as the source filed them.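 The calls were made as follows, unless noted: active = fitted half-maximal concentration within the tested dose range, moderate curve steepness, a statistically real signal drop, and little compound fluorescence or tag-binding interference; inactive = the rest.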

Assay [1] concerns the target Cell division control protein 42 homolog (Homo sapiens) (UniProt P60953). Briefly: activated mutant Cdc42 GTP-binding inhibitors, dose response, biochemical, multiplex bead flow cytometry, Bodipy-FL-GTP (AID 1333).
Assay [2] shares this target. Briefly: wildtype Cdc42 GTP-binding inhibitors, dose response, biochemical, multiplex bead flow cytometry, Bodipy-FL-GTP (AID 1334;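 active = fitted half-maximal concentration within the tested range, moderate curve steepness, significant signal drop, and little compound fluorescence or bead-linkage interference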). Particulars: bead-based flow cytometry, Bodipy-FL-GTP binding to GST-Cdc42; at 100 µM (top of the series) unless noted. (In general: In flow cytometry, cells or beads pass a laser one at a time.)
Assay [3] has as its target GTPase HRas (Homo sapiens) (UniProt P01112). Briefly: inhibitors of GTP binding to wildtype Ras, dose response, biochemical, multiplex bead flow cytometry (AID 1335;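 active = fitted half-maximal concentration within 10 nM to 100 µM, steepness 0.5 to 2, significant signal drop, low assay interference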). Particulars: bead-based flow cytometry, Bodipy-GTP binding to GST-Ras; at 100 µM (top of the series) unless noted.
Assay [4] has as its system Ras-related protein Rab-7a (dog), GTP binding. Kind of assay: Rab7 GTP binding inhibitors, potency, dose response, biochemical, wildtype, multiplex bead flow cytometry (AID 1336; call rule not given here).
Assay [5] has as its target Ras-related C3 botulinum toxin substrate 1 (Homo sapiens) (UniProt P63000). Briefly: wildtype Rac1 GTP binding inhibitors, dose response, biochemical, multiplex bead flow cytometry (AID 1340;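 active = dose curve with midpoint inside tested range, moderate steepness, plateau gap beyond fit error, low compound glow and bead-link interference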). The note with it: GST-Rac1 beads, Bodipy-FL-GTP binding; at 100 µM (top of the series) unless noted.
For assay [6], the target named is GTPase HRas (Homo sapiens) (UniProt P01112). Briefly: activated Ras mutant GTP binding inhibitors, dose response, biochemical, multiplex bead flow cytometry (AID 1341;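 active = dose-response curve with midpoint inside the tested range, moderate steepness, significant amplitude and little compound fluorescence or bead-attachment interference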;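 also: GST-tagged constitutively activated Ras mutant immobilized on beads and multiplexed with other GTPases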).
Chain of GTPase HRas (Homo sapiens) (P01112 whole entry, looked up): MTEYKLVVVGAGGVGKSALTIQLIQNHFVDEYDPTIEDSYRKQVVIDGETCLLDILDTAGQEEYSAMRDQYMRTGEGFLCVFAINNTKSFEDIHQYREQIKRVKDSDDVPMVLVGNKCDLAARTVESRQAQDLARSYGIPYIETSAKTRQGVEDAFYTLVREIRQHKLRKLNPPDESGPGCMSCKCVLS

Chain of Cell division control protein 42 homolog (Homo sapiens) (P60953 whole entry, looked up): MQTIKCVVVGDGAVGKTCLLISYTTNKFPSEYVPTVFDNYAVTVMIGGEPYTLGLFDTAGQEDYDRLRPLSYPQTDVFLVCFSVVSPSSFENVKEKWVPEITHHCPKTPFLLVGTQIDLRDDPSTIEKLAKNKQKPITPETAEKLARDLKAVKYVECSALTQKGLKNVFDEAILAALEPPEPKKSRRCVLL

As for `COc1cccc(N2CCN(C(=O)c3cccn4c(=O)c5c(C)c(C)sc5nc34)CC2)c1`, the molecule was called inactive in assay [1], in assay [4] and in assay [6]. In assay [2], this molecule registered a fluorescence, percent of control (lower = inhibition) of 32.1%. The molecule further yielded a GTP binding, percent of control in assay [3] of 72.9%. Moreover, in assay [5], the GTP binding signal, raw median fluorescence (lower = inhibition) (MCF (arbitrary fluorescence units)) came out at 163.

Take `O=C(O)c1ccc(Nc2nc(-c3cccnc3)nc3ccccc23)cc1`: the outcome in assay [1], in assay [4] and in assay [6] was inactive. Besides, the fluorescence, percent of control (lower = inhibition) in assay [2] came to 27.9%. For the same molecule, the GTP binding, percent of control in assay [3] worked out at 66.3%. The molecule further had a GTP binding signal, raw median fluorescence (lower = inhibition) (MCF (arbitrary fluorescence units)) in assay [5] of 142.

Regarding `Cc1ccc(Nc2n[nH]c(C)c2[N+](=O)[O-])c(C)c1`, the result in assay [1], in assay [4] and in assay [6] was inactive. The molecule further registered a fluorescence, percent of control (lower = inhibition) in assay [2] of 52.6%. This molecule also registered a GTP binding, percent of control in assay [3] of 65.8%. In addition, the GTP binding signal, raw median fluorescence (lower = inhibition) (MCF (arbitrary fluorescence units)) in assay [5] amounted to 194.

In the case of `NC(=S)N=Nc1c(O)[nH]c2cc(F)c(F)cc12`, the result in assay [1], in assay [4] and in assay [6] was inactive. The fluorescence, percent of control (lower = inhibition) in assay [2] worked out at 29.7%. Moreover, the GTP binding, percent of control in assay [3] stood at 63.2%. Also, the GTP binding signal, raw median fluorescence (lower = inhibition) (MCF (arbitrary fluorescence units)) in assay [5] was 155.

Turning to `Cc1ccc(OCc2ccc(C(=O)O)o2)cc1C`, the result in assay [1], in assay [4] and in assay [6] was inactive. In addition, the fluorescence, percent of control (lower = inhibition) in assay [2] was 61.7%. The molecule further yielded a GTP binding, percent of control in assay [3] of 90.6%. Besides, the GTP binding signal, raw median fluorescence (lower = inhibition) (MCF (arbitrary fluorescence units)) in assay [5] amounted to 34.8.

For `COc1ccccc1Oc1ccccc1C(=O)O`, the molecule was classed as inactive in assay [1], in assay [4] and in assay [6]. In assay [2], the fluorescence, percent of control (lower = inhibition) was 100%. This molecule also displayed a GTP binding, percent of control in assay [3] of 239%. In assay [5], the GTP binding signal, raw median fluorescence (lower = inhibition) (MCF (arbitrary fluorescence units)) was determined as 271.

Consider `CC(=O)Nc1cccc(C#CC(=O)c2ccc([N+](=O)[O-])cc2)c1`, for which the outcome in assay [1], in assay [4] and in assay [6] was inactive. In addition, the fluorescence, percent of control (lower = inhibition) in assay [2] was determined as 39.8%. In assay [3], this molecule returned a GTP binding, percent of control of 178%. In assay [5], the GTP binding signal, raw median fluorescence (lower = inhibition) (MCF (arbitrary fluorescence units)) was 104.

Consider `Cc1cccc(C)c1CCOc1ncccc1C(=O)O`, for which the molecule was called inactive in assay [1], in assay [4] and in assay [6]. Also, in assay [2], the fluorescence, percent of control (lower = inhibition) is 80.3%. The GTP binding, percent of control in assay [3] is 251%. In assay [5], this molecule came in with a GTP binding signal, raw median fluorescence (lower = inhibition) (MCF (arbitrary fluorescence units)) of 70.2.

Turning to `COc1cc2c(C)nc3c(c(C)nn3-c3ccccc3)c2cc1OC`, the call in assay [1], in assay [4] and in assay [6] was inactive. Moreover, in assay [2], the fluorescence, percent of control (lower = inhibition) came out at 32.3%. Further, the GTP binding, percent of control in assay [3] is 71.7%. In assay [5], the GTP binding signal, raw median fluorescence (lower = inhibition) (MCF (arbitrary fluorescence units)) was 167.

For `O=C(Nc1cccc(-c2nc3ncccc3o2)c1)c1sc2ccccc2c1Cl`, the call in assay [1], in assay [4] and in assay [6] was inactive. The molecule further came in with a fluorescence, percent of control (lower = inhibition) in assay [2] of 88.9%. This molecule also came in with a GTP binding, percent of control in assay [3] of 340%. The same molecule returned a GTP binding signal, raw median fluorescence (lower = inhibition) (MCF (arbitrary fluorescence units)) in assay [5] of 343.

In the case of `O=C(O)c1cc([N+](=O)[O-])ccc1NCc1ccccc1Cl`, the molecule was classed as inactive in assay [1], in assay [4] and in assay [6]. In assay [2], this molecule gave a fluorescence, percent of control (lower = inhibition) of 96.9%. Further, in assay [3], the GTP binding, percent of control is 112%. The molecule further had a GTP binding signal, raw median fluorescence (lower = inhibition) (MCF (arbitrary fluorescence units)) in assay [5] of 84.1.

`Cc1nnc(OC(C)C)c2nn(-c3ccccc3F)c(C)c12`: the outcome in assay [1], in assay [4] and in assay [6] was inactive. In assay [2], this molecule yielded a fluorescence, percent of control (lower = inhibition) of 55.1%. Besides, in assay [3], the GTP binding, percent of control was 69.3%. Also, the GTP binding signal, raw median fluorescence (lower = inhibition) (MCF (arbitrary fluorescence units)) in assay [5] was 0.

As for `O=C(O)CC/C(=C\c1ccccc1[N+](=O)[O-])c1nc2ccccc2s1`, the call in assay [1], in assay [4] and in assay [6] was inactive. For the same molecule, the fluorescence, percent of control (lower = inhibition) in assay [2] came to 30.2%. The molecule also came in with a GTP binding, percent of control in assay [3] of 81.6%. This molecule had a GTP binding signal, raw median fluorescence (lower = inhibition) (MCF (arbitrary fluorescence units)) in assay [5] of 248.

Turning to `COc1ccccc1OCCn1cc(C(=O)O)c2cc(Cl)ccc21`, the result in assay [1], in assay [4] and in assay [6] was inactive. This molecule registered a fluorescence, percent of control (lower = inhibition) in assay [2] of 55.3%. Further, the GTP binding, percent of control in assay [3] was determined as 204%. In assay [5], this molecule showed a GTP binding signal, raw median fluorescence (lower = inhibition) (MCF (arbitrary fluorescence units)) of 57.7.

For `C=CCOc1cccc(/C=N/NC(=O)CN(c2cc(Cl)ccc2OC)S(=O)(=O)c2ccc(C)c([N+](=O)[O-])c2)c1`, the molecule was classed as inactive in assay [1], in assay [4] and in assay [6]. The fluorescence, percent of control (lower = inhibition) in assay [2] is 50.3%. The molecule also displayed a GTP binding, percent of control in assay [3] of 56%. The molecule further came in with a GTP binding signal, raw median fluorescence (lower = inhibition) (MCF (arbitrary fluorescence units)) in assay [5] of 0.
